# Source: PubChem BioAssay (Tox21)
# Records with an inconclusive call do not appear. A number with no mark means an inactive call. The source made the active and inactive calls. The call rests on the fitted dose curve; in most records, active means well fitted cell-killing curve with a large enough effect in the repeat runs; inconclusive means weak or mixed curves, or effect the other way; inactive means flat fitted curve, though single readings scatter.
# Assay: qHTS RealTime-Glo MT Cell Viability Assay in HEK293 cells - 40 hour (AID 1224874); further: nearly all actives have a fitted effect of over 50% in size
# Settings: RealTime-Glo luminescence; max response: active compounds read low
# From the text: U.S. Tox21 Program National Center for Advancing Translational Sciences [NCATS] NIH Chemical Genomics Center [NCGC] U.S. Environmental Protection Agency [EPA] National Institutes of Environmental Health Sciences [NIEHS] National Toxicology Program [NTP] U.S. Food and Drug Administration [FDA] Tox21 Assay Overview: Measure of cell viability is critical in the cell-base assay. Analysis of cell viability is necessary for the characterization of cell responses to cytotoxic drugs and environmental stress. A RealTime-Glo MT Cell Viability Assay to monitor cell viability in real time of continues cell culture during 40 hours of compound treatment was used to screen Tox21 10K library compounds in Hek293 cells. The RealTime-Glo MT Cell Viability Assay is a nonlytic, homogeneous, bioluminescent method to measure cell viability in real time using a simple, plate-based method. The assay involves adding NanoLuc luciferase and a cell-permeant prosubstrate to cells in culture. Viable cells reduce the proprietary prosubstrate to generate a substrate for NanoLuc luciferase. This substrate diffuses from cells into the surrounding culture medium, where it is rapidly used by the NanoLuc Enzyme to produce a luminescent signal. The signal correlates with the number of viable cells, making the assay well suited for cytotoxicity studies.
# Tox21 Assay Protocol Summary: The mixture of Hek293 cell suspension and reagents were dispensed at 600cells/6 ul/well in 1536-well tissue culture treated black solid bottom plates using a Multidrop dispenser. After the assay plates were incubated at a 37 C/5% CO2 incubator for 5 hours, 23 nL of compounds dissolved in DMSO, positive and negative controls was transferred to the assay plate by a pintool work station. The plates were incubated at 37 C for 40 hours. The luminescence intensity were measured at 0h, 8h, 16h, 24h, 32h and 40h time points using ViewLux plate reader during compound treatment.
# On the % scale 0 is the no-effect control and ±100 the full control effect; potency means the concentration at half of the fitted maximal effect.
SMILES,max response [%],Potency
O=C(O)C1(C(=O)O)CCC1.[NH2-].[NH2-].[Pt+2],-1.65,–
CCOC(=O)C1=C[C@]2(CC)CCCN3CCc4c(n1c1ccccc41)[C@@H]32,-21.2,–
C[C@@H](c1ncncc1F)C(O)(Cn1cncn1)c1ccc(F)cc1F (stereo not given in full),3.08,–
C=C1C(=C/C=C2\CCC[C@]3(C)[C@@H]([C@H](C)/C=C/[C@@H](O)C4CC4)CC[C@@H]23)C[C@@H](O)C[C@@H]1O,–,8.49 µM (active)
Cc1cccc(C)c1OCC(=O)N[C@@H](Cc1ccccc1)[C@@H](O)C[C@H](Cc1ccccc1)NC(=O)[C@H](C(C)C)N1CCCNC1=O,–,23.9 µM (active)
Cc1c(N)cccc1[N+](=O)[O-],-13.1,–
c1ccc(-c2ccccn2)nc1,-0.479,–
COc1cc2nc(N3CCN(C(=O)C4COc5ccccc5O4)CC3)nc(N)c2cc1OC (stereo not given),–,23.9 µM (active)
O=C(OCCc1ccccc1)c1ccccc1,-19.4,–
CN(C)CCN(Cc1ccsc1)c1ccccn1,1.6,–
CC(C)OC(=O)C(C)N(C(=O)c1ccccc1)c1ccc(F)c(Cl)c1 (stereo not given),-29.8,–
O=C(O)C1(C(=O)Nc2ccc(Cl)cc2Cl)CC1,-17.6,–
C=CC(=O)OCCOCCOC(=O)C=C,–,31 µM (active)
C[N+]1(C)CCC(OC(=O)C(O)(c2ccccc2)C2CCCC2)C1 (stereo not given),3.92,–
OCCNCc1ccccc1,-10.3,–
CC(=O)c1ccc2c(c1)N(CCCN1CCC(CCO)CC1)c1ccccc1S2,–,21.3 µM (active)
O=C(O)c1ccccc1Cl,-1.6,–
CCOC(=O)NCCOc1ccc(Oc2ccccc2)cc1,–,21.9 µM (active)
CCCCCCCCCCCc1ccccc1,-1.2,–
OCc1cc(C(O)CNCCCCCCOCCCCc2ccccc2)ccc1O (stereo not given),–,23.9 µM (active)

SMILES,max response [%],Potency
CCC(C)c1cc(C(C)(C)C)c(O)c(C(C)(C)C)c1 (stereo not given),0.103,–
CN1C[C@H]2c3ccccc3Oc3ccc(Cl)cc3[C@@H]2C1,-21.8,–
COc1ccnc(CS(=O)c2nc3ccc(OC(F)F)cc3[nH]2)c1OC (stereo not given),-16.2,–
O=C1OC(=O)C2C3C=CC(C3)C12 (stereo not given),12.9,–
CC1CCC(=O)C1=O (stereo not given),3.01,–
CCCCC/C=C\C/C=C\CCCCCCCC(=O)NC(C)c1ccccc1 (stereo not given),-16.2,–
COc1cccc(N(C)C(=S)Oc2ccc3c(c2)CCCC3)n1,-20.4,–
O=[N+]([O-])c1ccc2[nH]ncc2c1,-13.3,–
C[N+](C)(C)CCOC(=O)CCC(=O)OCC[N+](C)(C)C,3.39,–
O=P(O)(OCc1ccccc1)OCc1ccccc1,2.99,–
COC(=O)c1ccc(I)cc1S(=O)(=O)NC(=O)Nc1nc(C)nc(OC)n1,0.658,–
CN(C)CCN(Cc1ccccc1)c1ccccn1,-27.7,–
COc1ccc2cccc(CCNC(C)=O)c2c1,-8.88,–
C=C(C)C(=O)OCCO,3.51,–
NCCCN1CCOCC1,-9.34,–
CN(C)c1ccc(CCO)cc1,–,34.5 µM (active)
CC(C)(C)Cl,1.73,–
CCCCC(CC)COC(=O)CCCCCCCCC(=O)OCC(CC)CCCC (stereo not given),1.51,–
CC(=O)[O][Al],3.87,–
CC1OC(=O)C(C)OC1=O (stereo not given),-4.59,–
